Assay [1] addresses Voltage-gated inwardly rectifying potassium channel KCNH2 (Homo sapiens) (UniProt Q12809). Nature of the assay: qHTS Assay for Small Molecule Inhibitors of the Human hERG Channel Activity (AID 588834).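 Note: lower thallium flux fluorescence means stronger hERG block; nearly all actives have a fitted effect of over 50% in size.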 Note: potency is the fitted concentration of half-maximal effect. The method, boiled down: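 Measured: FluxOR fluorescence after thallium stimulation in U2OS cells transduced with hERG by baculovirus. Compounds pre-incubated around 10 min; medium Opti-MEM with 2% FCS. AC50 from Hill equation.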

In assay [2] the target is Luciferin 4-monooxygenase (Photinus pyralis) (UniProt P08659). Nature of the assay: Biochemical firefly luciferase enzyme assay for NPC (AID 624030).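 Note: purified P. pyralis luciferase at 10 nM with luciferin and ATP substrate; series mostly up to about 59 µM; nearly all actives have a fitted effect of over 70% in size.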 In short, it runs like this:
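Purified P. pyralis luciferase at 10 nM in 50 mM Tris Acetate (final), luminescence read within 5 minutes of enzyme addition to compounds. Activity normalised to PTC124 versus DMSO; concentration-response curves classed by r2, magnitude and activity.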

Consider seven compounds from PubChem BioAssay (NCATS).

Records with an inconclusive call do not appear. A call without a number means that no potency is given here. Activity calls are given as the source filed them. Calls come from the whole dose curve; as a rule, active = well fitted inhibition curve with a large enough effect; inconclusive = small, poorly fitted or top-dose-only effect; inactive = flat fitted curve, though single readings scatter.

Luciferin 4-monooxygenase (Photinus pyralis), sequence (P08659 whole entry, looked up): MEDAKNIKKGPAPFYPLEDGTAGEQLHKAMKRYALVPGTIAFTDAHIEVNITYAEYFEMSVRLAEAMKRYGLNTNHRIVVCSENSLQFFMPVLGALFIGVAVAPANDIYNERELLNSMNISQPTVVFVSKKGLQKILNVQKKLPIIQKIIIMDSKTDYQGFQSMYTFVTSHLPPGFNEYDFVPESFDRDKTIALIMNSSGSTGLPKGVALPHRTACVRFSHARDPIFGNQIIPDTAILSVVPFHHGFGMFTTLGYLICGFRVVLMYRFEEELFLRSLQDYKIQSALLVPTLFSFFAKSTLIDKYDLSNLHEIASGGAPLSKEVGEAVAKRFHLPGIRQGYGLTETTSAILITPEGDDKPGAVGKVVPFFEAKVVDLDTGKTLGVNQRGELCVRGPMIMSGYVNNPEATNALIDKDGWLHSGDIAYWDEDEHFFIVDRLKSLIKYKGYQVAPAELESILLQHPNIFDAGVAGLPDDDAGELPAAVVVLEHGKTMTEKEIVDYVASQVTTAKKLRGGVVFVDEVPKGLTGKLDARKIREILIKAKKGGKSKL
Voltage-gated inwardly rectifying potassium channel KCNH2 (Homo sapiens), sequence (Q12809 whole entry, looked up): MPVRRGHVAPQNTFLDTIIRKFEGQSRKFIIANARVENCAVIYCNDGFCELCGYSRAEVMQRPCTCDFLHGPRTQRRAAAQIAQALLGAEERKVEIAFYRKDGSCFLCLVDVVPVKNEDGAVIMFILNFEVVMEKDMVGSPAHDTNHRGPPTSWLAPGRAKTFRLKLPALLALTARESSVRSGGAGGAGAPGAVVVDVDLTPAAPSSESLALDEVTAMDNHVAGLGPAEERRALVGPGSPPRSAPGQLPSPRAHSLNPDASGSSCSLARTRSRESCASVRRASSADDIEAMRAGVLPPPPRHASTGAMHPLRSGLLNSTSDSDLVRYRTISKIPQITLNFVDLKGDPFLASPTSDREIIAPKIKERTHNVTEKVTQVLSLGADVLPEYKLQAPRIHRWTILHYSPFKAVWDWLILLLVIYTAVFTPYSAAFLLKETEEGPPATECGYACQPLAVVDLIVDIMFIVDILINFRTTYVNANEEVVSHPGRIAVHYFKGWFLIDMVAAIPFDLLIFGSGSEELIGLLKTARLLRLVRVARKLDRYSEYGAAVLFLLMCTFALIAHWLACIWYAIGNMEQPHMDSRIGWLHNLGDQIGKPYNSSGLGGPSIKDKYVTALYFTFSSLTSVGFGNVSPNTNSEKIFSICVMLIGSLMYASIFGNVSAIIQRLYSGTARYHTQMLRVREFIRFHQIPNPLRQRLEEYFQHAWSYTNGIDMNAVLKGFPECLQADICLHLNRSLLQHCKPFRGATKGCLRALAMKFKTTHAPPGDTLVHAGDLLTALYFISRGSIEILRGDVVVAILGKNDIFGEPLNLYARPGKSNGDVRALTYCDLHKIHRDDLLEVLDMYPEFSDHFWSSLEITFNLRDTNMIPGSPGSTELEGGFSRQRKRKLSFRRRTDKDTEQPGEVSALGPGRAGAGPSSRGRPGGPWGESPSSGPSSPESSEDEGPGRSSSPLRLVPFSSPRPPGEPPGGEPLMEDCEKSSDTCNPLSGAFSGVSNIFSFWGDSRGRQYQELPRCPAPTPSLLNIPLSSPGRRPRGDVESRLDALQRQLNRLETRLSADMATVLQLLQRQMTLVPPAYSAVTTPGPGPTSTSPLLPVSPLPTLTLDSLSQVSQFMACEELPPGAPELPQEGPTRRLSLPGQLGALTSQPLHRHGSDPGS

For the compound `c1ccc(C2CC2)c(OCC2=NCCN2)c1`, the Potency result in assay [1] and in assay [2] was “inactive” throughout.

Turning to `CC1OC(C)OC(C)O1` (stereo not drawn), the Potency entry in assay [1] and in assay [2] was “inactive” throughout.

`CC(=O)[C@H]1CC[C@H]2[C@@H]3CC[C@H]4C[C@](C)(O)CC[C@]4(C)[C@H]3CC[C@]12C`: the Potency entry in assay [1] and in assay [2] was “inactive” throughout.

In the case of `Clc1cccc(N2CCNCC2)c1`, the Potency result in assay [1] and in assay [2] was “inactive” in each case.

With `CO[C@]12CC[C@@]3(C[C@@H]1[C@](C)(O)C(C)(C)C)[C@@H]1Cc4ccc(O)c5c4[C@@]3(CCN1CC1CC1)[C@H]2O5`, in assay [2], the Potency entry was “inactive”.

For the compound `CCN(C(C)=O)c1cccc(-c2ccnc3c(C#N)cnn23)c1`, the Potency result in assay [1] and in assay [2] was “inactive” each time.

As for `FC(F)(F)c1cccc(C2=CCN(CCc3ccc4ccccc4c3)CC2)c1`, in assay [1], the Potency is 1580 nM (active). For the same compound, in assay [2], the Potency entry was “inactive”.
